TGFb SMAD3 inh = inhibitors of TGF-b signaling | Potency, µM (doses to about 46.1 µM), for inactives: at the top dose activity, negative = inhibition, most hits filed as inhibitors | 410,000 compounds, 1.2% hits | HepG2 CAGA-GFP TGF-b/SMAD3 reporter, GFP fluorescence, 18 h; TGF-beta stimulated, 500 pg/mL final; further: on the % scale 0 is the no-effect control and ±100 the full control effect; nearly all actives have a fitted effect of over 65% in size
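Per well, imaged GFP fluorescence of HEPG2 CAGA-GFP cells gives the signal; cells get compound, then TGF-beta (500 pg/mL final), 18 h at 37 degrees C; %Activity versus -TGF-beta and +DMSO controls.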
TDP1 cell noCPT = qHTS for Inhibitors of human tyrosyl-DNA phosphodiesterase 1 (TDP1): qHTS in cells in absence of CPT. DT40 Tdp1-/- hTDP1 cells, no CPT, ATP luminescence, 48 h. Potency, µM (highest dose often 46.2 µM), for the others: at the top dose activity change, negative = growth inhibition, most hits filed as inhibitors. 420,000 compounds, 15% hits. AID 686978, 2013; further: on the % scale 0 is the no-effect control and ±100 the full control effect; nearly all actives have a fitted effect of over 55% in size
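Stably hTDP1-transfected Tdp1-null chicken DT40 cells were treated with library compounds minus camptothecin and grown for at least 48 hr at 37 °C, after which cellular ATP was quantified by luminescence.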
ATXN viability = cell viability loss in ATXN counter-screen; S2 cells (HEK-293 line with an ATXN2-luciferase reporter) viability, CellTiter-Fluor protease fluorescence, 24 h; Potency, µM (titrated, usually from 56.7 µM), most hits filed as cytotoxic; 400,000 compounds, 0.49% hits; AID 651635; further: nearly all actives have a fitted effect of over 40% in size
HepG2 tox = HepG2 cytotoxicity, counter-screen for TGF-b inhibitors; HepG2 CAGA-GFP viability, ATP luminescence, 18 h; 410,000 compounds, 0.76% hits; Potency, µM (top dose mostly 46.1 µM), for the others: top-dose activity change, negative = cytotoxicity, usual class: cytotoxic
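HepG2 CAGA-GFP cells (1000/well, DMEM with 1% FBS) received compound, then TGF-beta at 500 pg/mL final, and were incubated 18 hours at 37 degrees C. Viability was read by CellTiter-Glo luminescence. Media-only wells were set as complete cell-killing and DMSO as no toxicity.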
TDP1 cell CPT = DT40-hTDP1 cell growth loss with CPT. chicken DT40 Tdp1-/-;hTDP1 cells + 20 nM CPT, ATP luminescence, 48 h. Potency, µM (doses to about 46.2 µM), for the others: top-dose activity change, negative = growth inhibition, hits mostly inhibitors. 420,000 compounds, 12% hits; further: on the % scale 0 is the no-effect control and ±100 the full control effect; nearly all actives have a fitted effect of over 55% in size
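Chicken DT40 Tdp1-/- cells complemented with human TDP1, 400 cells/well, exposed to compounds plus 20 nM camptothecin for at least 48 h at 37 C; viability read as ATP content by CellTiter-Glo luminescence.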
ATXN2 expr inh = reduces ATXN2 reporter expression in HEK-293 cells; HEK-293 ATXN2-luciferase reporter, luminescence, 24 h; Potency, µM (doses to about 57 µM), for the others: at the top dose activity change, negative = inhibition, actives largely listed as inhibitors; 360,000 compounds, 0.72% hits; AID 1745845; further: on the % scale 0 is the no-effect control and ±100 the full control effect; nearly all actives have a fitted effect of over 55% in size
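ATXN2-luciferase reporter cells (luciferase flanked by upstream and downstream ATXN2 gene portions) were treated 24 h at 37 °C with compounds at up to 57 uM. SteadyGlo luminescence gave expression; GF-AFC fluorescence gave viability.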
* = called active by the depositor; i = inactive; ? = inconclusive; . = not tested or not shown. A selection: hits, their analogues and other compounds. The true share with any hit is near 17%. The call rests on the fitted dose curve; in most records, active means well fitted curve in the direction sought with a large enough effect; inconclusive means small, poorly fitted or top-dose-only effect, or another doubt; inactive means no such curve, though single readings can be large; an effect the other way counts as inactive or inconclusive. Potency means the concentration at half of the fitted maximal effect.

SMILES	TGFb SMAD3 inh	TDP1 cell noCPT	ATXN viability	HepG2 tox	TDP1 cell CPT	ATXN2 expr inh
CCN(CC)S(=O)(=O)c1ccc(N2CCOCC2)c(NC(=O)c2cc3ccccc3o2)c1	-4.9%	?	?	3.4%	?	.
CCOc1ccc(/C=C/c2nc(C#N)c(N3CCN(CC)CC3)o2)cc1	-9.4%	5.8µM*	.	-21.6%	6.51µM*	.
CC(C)(C)NC(=O)CN(C(=O)CS(=O)CC(=O)Nc1ccc(F)cc1)c1ccc(Cl)cc1 (centres undefined)	-5.6%	-11.0%	i	3.1%	-16.6%	6.9%
Cc1cc(N2CCCCC2)nc2ccc(NC(=O)c3ccc(F)cc3)cc12	?	14.6µM*	?	-33.3%	20.6µM*	?
O=C(NCc1cccs1)C1C(=O)Nc2ccccc2C(=O)N1C1CCCC1 (centres undefined)	.	-5.6%	.	.	-3.3%	.
COC(=O)c1scc(-c2ccc(C)cc2)c1S(=O)(=O)Nc1cc(C)ccc1OC	-3.0%	23.1µM*	i	-14.3%	?	4.4%
Cc1c(N=C2N=C(NC(=O)c3ccc(F)cc3)c3ccccc32)c(=O)n(-c2ccccc2)n1C	10.6%	23.1µM*	.	11.8%	16.4µM*	?
CCc1nc(N2CCN(C(=O)CCl)CC2)c2c3c(sc2n1)CC(C)CC3 (centres undefined)	?	6.51µM*	.	17.8µM*	3.26µM*	-20.6%
N#C/C(=C\Nc1ccc2cn[nH]c2c1)c1nc(-c2ccc(Cl)cc2)cs1	14.3%	23.1µM*	.	-21.3%	?	?

Compound activity from PubChem BioAssay.
